A selection: hits, their analogues and other compounds. The true share with any hit is near 5.1%.
TSHR agonist: activates the human thyroid stimulating hormone receptor; hit rate 0.48% among 73,000; Potency, µM (doses to about 57.1 µM), for the others: at the highest dose activation, hits mostly activators; P16473; HEK293-CNG-TSHR cells (CNG channel as cAMP sensor), membrane potential dye, cAMP; active = well fitted activation curve with a large enough effect in the main read-out, with a control signal flat, not every such curve was filed as active; inconclusive = small, poorly fitted or top-dose-only effect, or a change in a side signal; inactive = no such curve, though single readings can be large or run the other way; % of control where 0% means no effect;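 also: the control signal comes from parental cells without the receptor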
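cAMP rise detected as CNG-channel membrane depolarization by fluorescent dye (emission 590 nm), 30 min after compound, following 60 min dye loading containing 100 uM RO 20-1724 at room temperature. Cells: TSHR/CNG HEK 293, with parental CNG HEK 293 as control.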
HEK293 cAMP ctrl: counter-screen for TSHR agonists: cAMP increase in parental HEK293; parental HEK293 CNG cAMP sensor, membrane potential fluorescence; Potency, µM (doses to about 57.1 µM), inactives show at the top dose activation, hits mostly activators; hit rate 2.5% among 73,000; AID 938; also: % of control where 0% means no effect; nearly all actives have a fitted effect of over 55% in size
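Counterscreen for endogenous-receptor signalling: CNG-channel HEK 293 cells report cAMP rise by membrane depolarization. After 60 min dye equilibration with 100 uM RO 20-1724, compounds incubated 30 min before bottom-read fluorescence at 590 nm.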
Hsp90 Hop PPI: changes Hsp90-Hop TPR2A binding signal, up or down | AlphaScreen TPR2A-His6 binding biotin-Hsp90 C-terminal peptide | AID 595 | hit rate 0.44% among 71,000 | Potency, µM (highest dose often 57 µM), without a hit: at the top dose activity change, negative = inhibition; active = well fitted curve in either direction with a large enough effect; inconclusive = small, poorly fitted or top-dose-only effect, or another doubt; also: % is scaled to controls: 0 for no effect and ±100 for the full control effect
DNA Pol III inh: inhibitors of bacterial DNA polymerase III holoenzyme; reconstituted DNA polymerase III holoenzyme replication, biochemical; Potency, µM (series often up to 57.1 µM), without a hit: at the highest dose activity change, negative = inhibition; hit rate 0.25% among 71,000; AID 603; also: % is scaled to controls: 0 for no effect and ±100 for the full control effect
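Reconstituted *E. coli* holoenzyme (0.35 nM Pol III, 1 nM beta, 154 nM SSB, 2 nM primase) was preincubated with compound for 15 min at RT. Synthesis on 1.4 nM ssM13Gori ran 35 min, then was stopped with PicoGreen/EDTA and read as dsDNA fluorescence.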
Tau fil binding: binders of human tau filaments; recombinant tau filaments, thioflavin S fluorescence, 15 h; filaments grown with octadecylsulfate alongside compound; Potency, µM (doses to about 57.1 µM), for inactives: at the top dose activity change, negative = inhibition; hit rate 2% among 71,000; P10636;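 also: % is scaled to controls: 0 for no effect and ±100 for the full control effect; actives lower thioflavin S fluorescence by blocking filaments or displacing dye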
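ThS-based fibril read: tau 1 uM final, inducer ODS 30 uM final, 37 C for 15 h, ex 450/em 510 nm.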
* = called active by the depositor; i = inactive; ? = inconclusive; . = no result given; ! = not active in a repeat; [ ] = another dose, or the depositor's remark. Unless noted, calls follow the shape of the dose curve; as a rule, active = well fitted curve in the direction sought with a large enough effect; inconclusive = small, poorly fitted or top-dose-only effect, or another doubt; inactive = no such curve, though single readings can be large; an effect the other way counts as inactive or inconclusive. Potency is read from the fitted curve at half-maximal effect.

SMILES	TSHR agonist	HEK293 cAMP ctrl	Hsp90 Hop PPI	DNA Pol III inh	Tau fil binding
CCSc1nnc(NC(=O)c2ccccn2)s1	-4.2%	-0.2%	7.94µM*	-7.4%	1.2%
COc1ccc(C(c2nnnn2C2CCCC2)N2CCC(C)CC2)cc1 (stereo not drawn)	?	20µM*	11.4%	5.0%	-3.7%
CCOc1cc(N2CCOCC2)c(OCC)cc1NC(=O)CCS(=O)(=O)c1ccc(Cl)cc1	-8.0%	-0.2%	-12.1%	-1.9%	25.1µM*
COC(=O)[C@@]1(Cc2ccc(OC)cc2)[C@H]2c3cc(C(=O)N(C)C)n(Cc4ccc(C(F)(F)F)nc4)c3C[C@H]2CN1C(=O)c1ccccc1	?	6.31µM*	-6.8%	-13.0%	-11.6%
C[C@H](NC(=O)c1ccc(Cl)c(Cl)c1)c1ccc(-c2ccccc2)cc1	-5.9%[11.4 µM]	0.4%[11.4 µM]	2.1%[11 µM]	-9.7%[11.4 µM]	-7.8%[11.4 µM]
CC(C)CC(=O)Nc1c2c(nn1-c1ccc(F)cc1)CSC2	?	?	-5.1%[2.3 µM]	-6.7%	-0.2%
COc1ccccc1OCCn1cc(C(=O)c2ccco2)c2ccccc21	?	25.1µM*	-1.2%	-3.6%	21.6%
CCn1c(SCC(=O)N2CCN(c3ccc(F)cc3)CC2)nc2ccccc2c1=O	?	?	-0.2%	-8.5%	2.8%
COC(=O)[C@H]1C[C@@H]1[C@H](NC(C)=O)c1ccccc1	1.7%	-5.2%	-4.5%	-4.9%	-7.0%
FC(F)(F)c1ccccc1-c1nccc(N2CCNCC2)n1	0.1%	-3.2%	-3.1%	-3.7%	-17.8%
CC(C)(C)NC[C@H](O)c1cc(O)cc(O)c1	?	15.8µM*	-1.0%[26 µM]	-5.7%[25.6 µM]	-2.8%[25.6 µM]
C[C@@H](C(=O)Nc1ccc2ccccc2c1)[C@H]1C[C@]1(C)[C@H](NC(=O)c1cnccn1)c1ccccc1	?	15.8µM*	-11.0%	-0.3%	-4.2%
CO[C@@H]1/C=C\CC(=O)N[C@@H](C)C(=O)OC[C@@H](OC)[C@H](C)CCCC(=O)OC[C@H]1C	2.6%[11.4 µM]	2.1%[11.4 µM]	.	.	.
CCC/C=C(\CCC)C(NC(=O)c1ccco1)c1ccc(C(=O)OC)cc1 (stereo not drawn)	?	25.1µM*	4.8%	-20.8%	-2.2%
CC(=C/C=C/C(C)=C/C=C/C=C(C)/C=C/C=C(C)/C=C/C(=O)O)/C=C/C(=O)O	?	?	-1.0%	-13.9%	25.1µM*
O=C(O)/C(=C\c1ccccc1)Cc1ccccc1	-0.4%[11.4 µM]	14.9%[11.4 µM]	0.5%[11 µM]	-4.2%[11.4 µM]	-6.8%[11.4 µM]
COc1ccc(COC(=O)N/N=C2/C[C@@H](O)[C@@H](O)[C@@H]3[C@@H]4C(=O)N(C(C)(C)C)C(=O)[C@H]4CC[C@@H]23)cc1	4.8%[11.4 µM]	4.1%[11.4 µM]	.	.	.
Cc1ccc(C(=O)Nc2ccccc2N2CCOCC2)c(C)c1	1.3%	6.6%	.	.	.
O=C(c1cc(C(F)(F)F)cc(C(F)(F)F)c1)N1CCC2(CCCN(c3ccncc3)C2)CC1	?	7.94µM*	-3.4%	-1.6%	7.3%
CCC(c1nnnn1Cc1ccc2c(c1)OCO2)N1CCN(c2ccccc2)CC1 (stereo not drawn)	?	15.8µM*	-4.7%	-3.1%	3.9%
O=c1c(-c2cccc(Cl)c2)nc2cncnc2n1Cc1ccccc1	4.2%	5.1%	-0.7%	-4.1%	-15.1%
COc1ccc(-c2noc(-c3ccccc3C(=O)NCc3ccco3)n2)cc1	?	15.8µM*	1.1%	1.2%	102.5%
O=NC1=C(c2c(O)[nH]c3ccccc23)CCCC1	5.9%	13.5%	2.8%	-5.9%	-11.0%
COc1ccc2c(Cl)cc(NC(=S)Nc3ccccc3)nc2c1	-1.0%[11.4 µM]	7.9%[11.4 µM]	3.2%[11 µM]	-7.7%[11.4 µM]	-4.1%[11.4 µM]
CC(=O)C1=C(C)NC(SCC(=O)c2ccccc2)=C(C#N)C1c1ccco1 (stereo not drawn)	8.0%	-2.7%	4.1%	-2.2%	99.1%
COc1cccc(-n2nnc3c(=O)n(Cc4ccc(C)cc4)cnc32)c1	?	15.8µM*	6.7%	-0.8%	219.4%
N#Cc1c(-c2ccccc2)no[n+]1[O-]	.	-9.6%	-6.0%	-3.8%	-8.2%
Cc1nn(-c2ccccc2)c2c1C(c1ccccc1)C(C#N)=C(N)O2 (stereo not drawn)	-6.0%	-12.3%	.	.	.
CCn1c2ccccc2c2nnc(SCC(=O)c3ccccc3)nc21	11.7%	5.6%	1.5%	0.3%	95.3%
